Only some compounds are listed: those with a hit (about 3.9% of all), similar ones and a draw of the others.
ALR H2O2 inh: human ALR oxidase inhibition via reduced H2O2; 290,000 compounds, 3.8% hits; purified ALR, DTT oxidation, H2O2 HRP-luminol luminescence; inhibition, % (test concentration not listed); AID 485317; P55789;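 active = mean replicate inhibition above about 79%, with every replicate also reaching it, limit read from the data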
SUMO HTRF inh: SUMOylation inhibition. inhibition, % at 35 µM. P63279. AID 2006. 290,000 compounds, 0.36% hits. HTRF SUMOylation assay, SAE1/SAE2 + UBC9, in vitro; in the data active = inhibition above about 50%, passing the limit was not always enough
Target sequence (P63279 whole entry, looked up): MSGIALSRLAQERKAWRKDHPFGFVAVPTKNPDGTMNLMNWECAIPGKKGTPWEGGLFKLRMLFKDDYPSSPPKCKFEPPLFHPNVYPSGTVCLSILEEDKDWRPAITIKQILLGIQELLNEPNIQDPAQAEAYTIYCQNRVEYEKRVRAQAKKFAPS
H9c2 protect: modulators protecting cardiomyocytes from myocardial damage. H9c2 cardiomyocytes, H2O2 injury protection, ATPLite, 2 h. protection from H2O2 cell death, % at 20 µM. 360,000 compounds, 0.63% hits;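 active = compounds giving at least 50% protection of heart cells from peroxide-induced death in the single-dose screen, raw or plate-pattern-corrected value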;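 also: 0% = DMSO wells with peroxide and 100% = DMSO wells without peroxide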
NTR1 agonist: NTR1 (human) agonism. P30989. NTR1-U2OS beta-arrestin-GFP spot imaging, agonist mode. activation, % at 20 µM. 330,000 compounds, 0.17% hits. AID 493036;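 active = activation at or above 40% of the spot to cytoplasm intensity ratio, with at least 20 cells analyzed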;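 also: 0% = DMSO without peptide and 100% = 100 nM NTR1 peptide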
Target sequence (P30989 whole entry, looked up): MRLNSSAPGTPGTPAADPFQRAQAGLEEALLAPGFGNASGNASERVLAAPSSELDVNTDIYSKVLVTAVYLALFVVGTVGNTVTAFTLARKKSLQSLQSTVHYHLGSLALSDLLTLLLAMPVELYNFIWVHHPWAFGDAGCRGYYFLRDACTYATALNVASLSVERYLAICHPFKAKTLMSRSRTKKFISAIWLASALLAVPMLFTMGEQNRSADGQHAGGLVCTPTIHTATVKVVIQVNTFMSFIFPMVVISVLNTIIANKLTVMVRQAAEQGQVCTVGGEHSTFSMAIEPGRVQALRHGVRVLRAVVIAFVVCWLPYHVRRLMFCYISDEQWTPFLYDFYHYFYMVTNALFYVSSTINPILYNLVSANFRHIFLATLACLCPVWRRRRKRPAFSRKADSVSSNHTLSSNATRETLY
NTR1 ag conf: NTR1 (human) agonism, confirmed; shares compounds with NTR1 agonist; NTR1-U2OS beta-arrestin-GFP translocation imaging; activation, % at 20 µM; 480 compounds, 38% hits;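 active = mean activation at 20 µM of at least 40%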;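 also: 0% = DMSO without peptide and 100% = 100 nM NTR1 peptide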
Active calls of the source: *; ? = inconclusive; . = not tested or not shown.

SMILES	ALR H2O2 inh	SUMO HTRF inh	H9c2 protect	NTR1 agonist	NTR1 ag conf
O=C(Nc1ccc(Oc2c(F)c(F)c(F)c(F)c2F)cc1)OC1CCN2Cc3ccccc3N=C12 (stereo not given)	-8	9	-2	40*	54*
CC1(C)Cc2cccc(OCC(=O)OCC(=O)Nc3ccc(S(N)(=O)=O)cc3)c2O1	.	.	2	.	.
N#C/C(=N\Nc1c(Cl)cccc1Cl)C(=O)NN	98*	6	0	6	.
CC(C)=CCc1c(O)c(CC=C(C)C)c2c(c1O)C(=O)CC(c1ccc(O)cc1)O2 (stereo not given)	-1	2	-8	46*	39
CCCCc1ccc(S(=O)(=O)N/N=C(/C)c2ccncc2)cc1	-50	0	-18	0	.
Cc1ccc(-c2nc(Nc3cccc(O)c3)c3ccccc3n2)cc1	-129	0	14	57*	44*
COc1ccc(Oc2nc(-c3ccccn3)ncc2OC)cc1	1	10	-3	-1	.
O=C1CC(c2ccccc2)Cc2nc3nc(C(F)(F)F)nn3cc21 (stereo not given)	-4	47	-1	49*	1
COc1ccccc1-c1cn[nH]c1-c1ccc(OCc2ccc(F)cc2)cc1O	.	-23	-10	40*	2
CCc1nc2ccccc2c(C(=O)OCC(=O)Nc2cccc(S(=O)(=O)N3CCOCC3)c2)c1C	-3	-26	20	60*	65*
C/C(=N\NS(=O)(=O)c1ccc(Br)cc1)c1ccc2c(c1)OCO2	31	-17	-1	2	.
Cc1ccc(C2C3=C(CC(C)(C)CC3=O)Nc3onc(C)c32)cc1 (stereo not given)	.	20	15	2	.
CCOc1ccc(C(Nc2ccc(C)cc2)P2(=O)OCCCO2)cc1 (stereo not given)	?	4	-1	-1	.
O=C(c1ccccc1)C1CC1c1ccccc1 (stereo not given)	.	.	-9	.	.
COc1ccc(CCn2c(=N)c(C(=O)NC3CCCC3)cc3c(=O)n4cccc(C)c4nc32)cc1	-3	3	-13	50*	39
CN1CCc2c(sc(NC(=O)c3ccc(S(=O)(=O)N4CCCCCC4)cc3)c2C(N)=O)C1	30	20	1	1	.
COc1ccc(NS(=O)(=O)c2ccc3oc(SC)nc3c2)cc1	.	-2	-11	1	.
COc1cc(C(=O)N/N=C/c2ccc(OC(=O)c3ccccc3Cl)cc2)ccc1O	-19	-10	52*	49*	9
Cc1ccc(S(=O)(=O)CC(=O)N2CCOCC2)cc1	-1	3	4	-1	.
Cc1cc(C)nc(SCCS(=O)(=O)Cc2ccc(Cl)cc2)n1	-2	3	4	1	.
O=C1ON=C(c2ccc(Cl)cc2)/C1=C/c1ccc(O)cc1	47	13	.	66*	98*
CCc1cc(-c2n[nH]c(C)c2Oc2ccc(C(C)C)cc2)c(O)cc1O	14	-6	-20	64*	30
O=C(CN1CCN(C(=O)c2ccc(-c3nc4ccccc4s3)o2)CC1)Nc1ccccc1Cl	.	.	3	48*	25
CCOC(=O)COc1ccc(/C=C/[N+](=O)[O-])c(OCC(=O)OCC)c1	5	-11	-13	74*	69*
CC(C)c1nnc(NC(=O)CCC2CCCCC2)s1	3	1	-8	41*	33
SMILES	ALR H2O2 inh	SUMO HTRF inh	H9c2 protect	NTR1 agonist	NTR1 ag conf
CCOC(=O)C1Nc2ccc(C(F)(F)F)cc2C2c3ccccc3CC12 (stereo not given)	-2	.	2	56*	7
O=C(c1cccs1)N1CCN=C1SCc1ccc(Cl)cc1	?	-24	-7	6	.
CC(CCN1C(Nc2ccccc2)=NC[C@@H]1Cc1ccccc1)c1ccccc1 (stereo not given in full)	-5	-6	-3	-3	.
CCOC(=O)C(NC=O)(NC(C)(C)C)C(=O)OCC	1	13	4	-2	.
CCCCn1c(SCn2nnc3ccccc3c2=O)nc2cc(C(=O)OC)ccc2c1=O	.	4	.	.	.
C[C@@H]1CC=C[C@H]2[C@H]1C(=O)N(Cc1ccccc1)[C@H]2c1ccc2ccccc2c1Br	.	3	-11	43*	18
COc1ccc(CN(C)C(=O)C(Cc2ccccc2)NC(=O)c2ccccc2)c(OC)c1OC (stereo not given)	.	.	43	.	.
CCCCCc1cc(=O)oc2c(C(CCN3CCCC(C)C3)c3ccc(N(C)C)cc3)c(OC)cc(OC)c12 (stereo not given)	-1	2	-31	51*	53*
CN(C)S(=O)(=O)c1ccc(-c2csc(N/N=C/c3ccc(O)cc3)n2)cc1	.	0	-4	52*	55*
CC1(C)CC(=O)C(=Cc2cn(-c3ccccc3)nc2-c2ccc(Cl)cc2)C(=O)C1	5	6	-34	63*	83*
O=C(Nc1nnc(S(=O)(=O)N2CCN(c3ccc(F)cc3)CC2)s1)c1ccco1	-13	-1	1	4	.
O=S(=O)(c1ccc(N2CC=C(c3ccccc3)CC2)nc1)N1CCCC1	-1	-8	2	50*	1
COc1cc2c3nnc(-c4ccc(F)cc4)c-3cn(Cc3ccccc3)c2cc1OC	-8	15	-33	49*	84*
O=C(/C=C/c1ccccc1)c1ccc2c(c1)OCO2	97*	-1	-7	7	.
Cc1ccc(Nc2ccc(NCc3ccccc3)nn2)cc1C	27	-19	-10	0	.
CC1CCC(C(C)C)C(OCC(O)CNC(C)c2ccccc2)C1 (stereo not given)	-58	-10	-35	40*	41*
CCCCCCOc1ccc(NC(=O)CC2C(=O)N(CC)C(=S)N2Cc2ccco2)cc1 (stereo not given)	-1	-14	-15	40*	10
CCN(C(=O)COC(=O)c1cccc(C)c1[N+](=O)[O-])c1c(N)n(Cc2ccccc2)c(=O)[nH]c1=O	.	.	-1	-1	.
COC(=O)c1c(NC(=O)C2SC(=NC3CCCCC3)C(C(N)=O)=C2N)sc2c1CCCC2 (stereo not given)	0	-20	-12	43*	17
CCC(C)(C)n1nnnc1CN1CCSCC1	-1	13	-1	1	.
CCNC(=O)COc1cccc2ccccc12	-35	-4	4	0	.
COc1ccc(Cl)cc1-n1c(N)c(C(N)=O)sc1=S	38	17	-10	1	.
COc1ccc(Nc2ccc(Nc3ccc(OC)cc3)nn2)cc1	-11	2	-5	0	.
C=C(C)Cn1c(SCC)nc2ccccc2c1=O	0	12	-7	0	.
Nc1ncc2c(n1)-c1ccccc1CC2	-19	28	0	1	.
CC#CCN1c2ccccc2[C@]23C[C@@H](C(=O)OC)N(C(=O)OCC)C2=NC(C(=O)OC)=C(C(=O)OC)[C@H]13	3	0	6	0	.
Cc1ccc(-n2nc3c(n2)/C(=N/O)CC/C3=N\O)cc1	17	20	-11	1	.
